# ± gives the standard deviation of the averaged measurements.
# Columns and labels:
# Details in all cases: concentration: 10 µM; 24 h
# [1] = system: HCC1569; assay: cell number relative to DMSO (% of DMSO); higher = more cells (less growth inhibition / toxicity)
# In short: (§1)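 Cell number or H1.0 nuclear intensity appears as percent of the plate control, based on the median of replicates. Measurements came from HCC1569 and TDF cells exposed in triplicate to compounds at 10 µM for 24 h at 37 °C, then imaged in six fields per well at ×10. Positional effects were smoothed out of HCC1569 values.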
# [2] = system: TDF; assay: as above
# In short: as §1
# [3] = system: TDF; assay: H1.0 immunofluorescence intensity relative to DMSO (% of DMSO); higher = stronger H1.0 induction, active = 120 or more
# In short: as §1
# [4] = system: HCC1569; assay: H1.0 immunofluorescence intensity relative to DMSO (% of DMSO); higher = stronger H1.0 induction, active = 140 or more
# In short: as §1
# 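Throughout, for H1.0 immunofluorescence intensity relative to DMSO: TDF is a line of transformed human dermal fibroblasts of mesenchymal origin.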
# 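Throughout, for cell number relative to DMSO: TDF denotes transformed human dermal fibroblasts of mesenchymal origin.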
Structure (SMILES),cell number [1],cell number [2],H1.0 immunofluorescence intensity [3],H1.0 immunofluorescence intensity [4]
Cl.Cl.Clc1cccc(N2CCNCC2)c1 [1-(3-Chlorophenyl)piperazine dihydrochloride],83.5,87.5,105 (inactive),100 (inactive)
Cc1c(C(=O)Nc2cccc(C(F)(F)F)c2)cc(-c2ccccc2)n1CCCN1CCOCC1,92.8,94.3,95 (inactive),115 (inactive)
COCC1OC(=O)c2coc3c2C1(C)C1=C(C3=O)C2CCC(=O)C2(C)CC1OC(C)=O (configuration not stated) [Wortmannin from Penicillium funiculosum],41.7,100,89.5 (inactive),153 (active)
CC(C)(C)NCC(O)c1cc(Cl)c(N)c(Cl)c1 (configuration not stated) [Clenbuterol],99.5,103,95.2 (inactive),118 (inactive)
NC(=NCCCC(N)C(=O)O)N[N+](=O)[O-] [NG-Nitro-L-arginine],104,96.7,89.6 (inactive),90 (inactive)
CC1(C(=O)O)C2CCC(O2)C1(C)C(=O)O (configuration not stated) [Cantharidic Acid],19.6,13.6,239 (active),180 (active)
CN1C2CC(OC(=O)C(CO)c3ccccc3)CC1C1OC12 (configuration not stated) [Scopolamine],102,105,94.4 (inactive),96.7 (inactive)
CN1CCc2cccc(Cl)c2CC1.Cl,103,98.7,96.2 (inactive),86.7 (inactive)
N#CC(C#N)=Cc1cc(O)c(O)c(O)c1 [Tyrphostin 25],91.1,89.8,102 (inactive),113 (inactive)
Cl.NC(=O)c1ccc(OCC(O)CN2CC=C(c3ccc(F)cc3)CC2)cc1 (configuration not stated),105,107,96.4 (inactive),106 (inactive)
C=CCN1CCC23CCCCC2C1Cc1ccc(O)cc13.O=C(O)C(O)C(O)C(=O)O (configuration not stated) [Levallorphan tartrate],99.1,118,90.1 (inactive),100 (inactive)
"O=c1[nH]c2ccccc2n1C1CCN(Cc2ccc(-c3nc4cc5[nH]cnc5cc4nc3-c3ccccc3)cc2)CC1 [Akt Inhibitor VIII, Isozyme-Selective, Akti-1/2]",75.9,81.2,105 (inactive),131 (inactive)
Cl.FC(F)(F)c1cccc(C2=CCN(CCc3ccc4ccccc4c3)CC2)c1,109,96.7,96.3 (inactive),100 (inactive)
Cl.NN=C(N)N [Aminoguanidine hydrochloride],105,109,93.8 (inactive),94.2 (inactive)
CNc1ccc2oc(CC3OC4(CCC3C)OC(C(C)C(=O)c3ccc[nH]3)C(C)CC4C)nc2c1C(=O)O (configuration not stated),70.4,49.7,151 (active),124 (inactive)
"C[N+]1(C)CCc2cc3c(cc2C1C1OC(=O)c2c1ccc1c2OCO1)OCO3.[Br-] (single isomer, unassigned; (-)) [(-)-Bicuculline methbromide, 1(S), 9(R)]",101,104,94.2 (inactive),96.4 (inactive)
Cl.O=C(CCCN1CCC2(CC1)C(=O)N(CCc1ccc(N=C=S)cc1)CN2c1ccccc1)c1ccc(F)cc1 [N-(p-Isothiocyanatophenethyl)spiperone hydrochloride],82.7,74,128 (active),149 (active)
c1cncc(C2CCCCN2)c1 (racemic),102,110,96 (inactive),84.1 (inactive)
CCN(CC)c1ncnc2c1ncn2C1OC(COP(=O)([O-])OP(=O)([O-])C(Br)(Br)P(=O)([O-])O)C(O)C1O.[Na+].[Na+].[Na+] (configuration not stated),102,101,92.6 (inactive),96.5 (inactive)
CCS(=O)(=O)Nc1cccc(C(=C2CCCCC2)c2cnc[nH]2)c1,99.6,101,94.6 (inactive),92.5 (inactive)
"Br.NC1CCc2cc(O)c(O)cc2C1 (configuration not stated) [6,7-ADTN hydrobromide]",104,103,93.1 (inactive),92.4 (inactive)
O=C1NCN(c2ccccc2)C12CCN(CC1COc3ccccc3O1)CC2 (configuration not stated) [Spiroxatrine],98.9,105,101 (inactive),97.4 (inactive)
Cl.Cl.Oc1ccc2c3c1OC1c4[nH]c5c(c4CC4(O)C(C2)N(CC2CC2)CCC314)CC1(O)C2Cc3ccc(O)c4c3C1(CCN2CC1CC1)C5O4 (configuration not stated) [nor-Binaltorphimine dihydrochloride],106,114,94.9 (inactive),89.7 (inactive)
NC(Cn1ccc(=O)[nH]c1=O)C(=O)O (stereo not drawn) [S(-)-Willardiine],104,118,97.7 (inactive),97.6 (inactive)

Structure (SMILES),cell number [1],cell number [2],H1.0 immunofluorescence intensity [3],H1.0 immunofluorescence intensity [4]
CC(=CC=CC(C)C(=O)O)C1CNC(C(=O)O)C1CC(=O)O (configuration not stated) [Domoic acid],101,109,93.6 (inactive),86.3 (inactive)
C[N+]1(C)C2CCC1CC(OC(=O)C(CO)c1ccccc1)C2.O=[N+]([O-])[O-] (configuration not stated) [Atropine methyl nitrate],101,113,94.9 (inactive),89.7 (inactive)
O=C(O)CC[N+](=O)[O-] [3-Nitropropionic acid],103,109,89.6 (inactive),84.9 (inactive)
"CCCC(=O)OC1C(C)C2(O)C(C=C(CO)CC3(O)C(=O)C(C)=CC32)C2C(C)(C)C12OC(=O)CCC (configuration not stated) [Phorbol 12,13-dibutyrate]",89.5,74.2,123 (active),157 (active)
C[N+](C)(C)CCCCCCCCCC[N+](C)(C)C.[Br-].[Br-] [Decamethonium dibromide],101,100,91.7 (inactive),88.8 (inactive)
"Cl.Clc1ccc(N2CCN(Cc3c[nH]c4ncccc34)CC2)cc1 [L-745,870 hydrochloride]",99.5,90.2,115 (inactive),102 (inactive)
N#CC(C#N)=Cc1ccc([N+](=O)[O-])c(O)c1 [Tyrphostin AG 126],99.1,111,102 (inactive),103 (inactive)
CC(Cc1ccc(OCC(=O)[O-])cc1)NCC(O)c1cccc(Cl)c1.[Na+] (configuration not stated),104,110,89.5 (inactive),88.6 (inactive)
CCC(C)C1OC2(C=CC1C)CC1CC(CC=C(C)C(OC3CC(OC)C(OC4CC(OC)C(O)C(C)O4)C(C)O3)C(C)C=CC=C3COC4C(O)C(C)=CC(C(=O)O1)C34O)O2 (configuration not stated) [Abamectin],101,94.4,101 (inactive),103 (inactive)
COC1C(O)C(C)OC(OC2C(Oc3cccc4c(O)c5c(=O)oc6ccc(C)c7c(=O)oc(c34)c5c67)OC(C)C(O)C2O)C1O (configuration not stated) [Chartreusin],105,99.3,100 (inactive),108 (inactive)
Nc1ccc(CCN2CCN(c3cccc(C(F)(F)F)c3)CC2)cc1,95.1,98.9,99.4 (inactive),107 (inactive)
NC(=O)COc1c(F)cc(SCCNS(=O)(=O)c2ccccc2)cc1F,106,102,93.5 (inactive),106 (inactive)
C=C(C)C1CNC(C(=O)O)C1CC(=O)O (configuration not stated) [Kainic acid],103 ± 3.2,108 ± 3,92.5 (inactive),88.9 (inactive)
CC(=O)NCCc1c[nH]c2ccccc12 [N-Acetyltryptamine],101,97.5,104 (inactive),94.1 (inactive)
O=C(O)C=CC(=O)O.O=C(O)C=CC(=O)O.c1ccc2nc(N3CCNCC3)ccc2c1 [Quipazine dimaleate],97.5,103,90 (inactive),112 (inactive)
O=C1C=C2C=CC3CC2(O1)C1CCCCN31 (configuration not stated) [Securinine],87.8,76.4,102 (inactive),99.9 (inactive)
Cl.Oc1cc2c(cc1O)C1c3ccccc3CNC1CC2 (configuration not stated) [Dihydrexidine hydrochloride],96.3,118,82.7 (inactive),103 (inactive)
CC(C)(C)NCC(O)c1ccccc1Cl.Cl (configuration not stated) [Tulobuterol hydrochloride],101,110,89.1 (inactive),96.4 (inactive)
CCOP(=O)(OCC)C(C)NC(=O)N(CCCl)N=O (configuration not stated),100,80.1,102 (inactive),90.6 (inactive)
CC(C)N(CCC(C(N)=O)(c1ccccc1)c1ccccn1)C(C)C (configuration not stated) [Disopyramide],99.8,106,103 (inactive),98.5 (inactive)
CS(=O)(=O)O.Oc1ccc2c3c1OC1c4oc5ccccc5c4CC4(O)C(C2)N(CC2CC2)CCC314 (configuration not stated) [Naltriben methanesulfonate],98.1,105,92.4 (inactive),105 (inactive)
CC1C(=O)OC2CCN3CC=C(COC(=O)C(C)(O)C1(C)O)C23 (configuration not stated) [Monocrotaline],102,109,85.6 (inactive),90.2 (inactive)
"COc1ccc2c(c1O)-c1c(OC)c(OC)cc3c1C(C2)N(C)CC3.Cl (single isomer, unassigned; (+)) [(+)-Isocorydine hydrochloride]",103,107,94.5 (inactive),91.4 (inactive)
COc1ccc(CC2NCCc3cc(OC)c(OC)cc32)cc1OC.Cl (configuration not stated),99.3,109,94.3 (inactive),80.5 (inactive)

# Source: the supplement of paper PMC7156485
